# How the values were obtained:
# Settings in all cases: concentration: 1 μM,replicates: in singlicate; n = 1
# PIP5K1A = tested on: PIP5K1A
# PIP5K1C = tested on: PIP5K1C
# PIP5K2B = tested on: PIP5K2B
# PIP5K2C = tested on: T1, PIP5K2C
# T1 construct: gene PIP4K2C
# PKAC-alpha = tested on: T2, PKAC-alpha
# T2 construct: gene PRKACA
# PKAC-beta = tested on: T3, PKAC-beta
# T3 construct: gene PRKACB
# PKMYT1 = tested on: PKMYT1
# PKN1 = tested on: PKN1
# PKN2 = tested on: PKN2
# PLK1 = tested on: PLK1
# 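Note: KINOMEscan kinase panel screen.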
SMILES,%Inh (PIP5K1A) [%],%Inh (PIP5K1C) [%],%Inh (PIP5K2B) [%],%Inh (PIP5K2C) [%],%Inh (PKAC-alpha) [%],%Inh (PKAC-beta) [%],%Inh (PKMYT1) [%],%Inh (PKN1) [%],%Inh (PKN2) [%],%Inh (PLK1) [%]
O=C(Nc1ccc(Oc2ccc3nc(NC(=O)C4CC4)cn3n2)c(F)c1)c1cccn(-c2ccccc2)c1=O,1,22,22,76,0,56,0,0,48,0
FC(F)(F)c1cc(Br)cc(Nc2nccc(-c3cnn4ncccc34)n2)c1 [GW810578],0,3,0,94.2,17,0,1,12,27,9
Cl.Nc1n[nH]c2cc(-c3ccccn3)ccc12 [GSK2189892],0,25,7,7,0,0,0,10,0,0
CC(C)S(=O)(=O)N1CCN(Cc2ccc3c(c2)nc(NC(=O)c2ccsc2)n3C[C@H](O)c2ccccc2)CC1 [GW635815],0,15,35,24,0,27,8,6,25,0
Cc1cccc2c(-c3ccncc3)c(-c3ccc(F)cc3)nn12.Cl [GW461487],13,35,10,0,0,0,9,0,0,0
O=c1[nH]cc(-c2ccc(O)cc2)c2sc(-c3ccncc3)cc12 [GSK1033723],0,65,19,27,0,0,8,0,0,13
COc1cc2nccc(Nc3ccc(Oc4ccccc4)cc3)c2cc1OC.Cl [GI261656],10,56,46,31,0,0,0,0,0,0
O=C(NOCC1CC1)c1cc(Br)c(F)c(F)c1Nc1ccc(I)cc1Cl,4,43,4,36,9,0,0,9,0,0
CC(=O)Nc1ccc(-c2cc3ncnc(SCC(=O)O)c3s2)cc1,0,70,0,46,0,0,25,12,5,0
Cc1ccc(CC(=O)N2CCc3cc(-c4cn(C)c5ncnc(N)c45)ccc32)cc1 [GSK2634758],33,57,32,17,0,0,4,0,16,7
Cc1n[nH]c2cc(Nc3ccnc(Nc4cccc(CN5CCOCC5)c4)n3)ccc12 [GW682569],57,70,33,71,0,0,0,46,0,0
Cc1ccc(C(=O)Nc2ccc(Oc3ccc4nc(NC(=O)C5CC5)cn4c3)c(F)c2)c(=O)n1-c1ccccc1,26,44,34,77,0,26,0,0,0,2
Cn1ccc2ncnc(Oc3ccc(NC(=O)Nc4cnn(C(C)(C)C)c4)c(Cl)c3)c21,17,3,100,0,0,3,0,0,3,0
C[C@@H]1CCN(C(=O)N2CCCC2)C[C@@H]1N(C)c1ncnc2[nH]ccc12,8,0,0,0,0,0,0,86,48,0
Cn1ccc2ncnc(Oc3ccc(NC(=O)Nc4ccnc(C(F)(F)F)c4)c(Cl)c3)c21,13,0,15,0,0,0,3,0,0,0
CN(c1cccc(CNc2nc(Nc3ccc4c(c3)CC(=O)N4)ncc2C(F)(F)F)c1)S(C)(=O)=O,45,45,90.9,46,0,0,5,77,19,0
CN1CCN(CCNc2nc3cc(Oc4ccc(NC(=O)Nc5cc(C(F)(F)F)ccc5F)cc4)ccc3[nH]2)CC1.Cl.Cl [GW768504],20,0,0,0,0,2,0,0,8,0
CCOC(=O)N1CCC(n2cnc(-c3ccc(F)cc3)c2-c2ccnc(N)n2)CC1 [SB-219952],0,32,2,94.4,9,36,32,0,8,23
Cc1ccc2c(-c3ccnc(Nc4ccc(C(F)(F)F)cc4)n3)cnn2n1 [GW819776],15,0,0,82,14,20,0,0,0,25
CC(=O)c1c(-c2ccncc2)[nH]c(-c2ccncc2)c1C [GW493036],50,91.1,19,16,0,47,0,16,0,18
Cn1cc(-c2cccc3c(N)c(C(N)=O)nnc23)cn1,0,5,0,7,0,16,9,0,23,14

# From publication PMC5540273 (PLoS ONE, 2017)
